“And” between values parts separate entries of the source, which are not always exact repeats. Equal values may be shown once. Some structures have more than one record in an assay (separate samples or runs), and their calls can disagree. The source made the active and inactive calls. The calls were made as follows: active = hit-call score of the fitted dose curve at least 0.9, where 1 is the maximum; inactive = score below 0.9.
How the values were obtained:
[1] = ATG_PBREM_CIS: Attagene CIS-FACTORIAL HepG2 Assay for human Phenobarbital-responsive Enhancer Module (PBREM) (AID 2282955); settings: HepG2 PBREM cis-reporter, Attagene multiplexed transcription; actives raise or lower the signal
Summary of the method: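 Reporter mRNA read by RT-PCR, 6-FAM primer extension, HpaI digestion and capillary electrophoresis. Transfected HepG2 cells, 24 h compound exposure. Gain or loss of signal fitted bidirectionally relative to DMSO baseline.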

[2] = biological target: Paired box protein Pax-6 (Homo sapiens) (UniProt P26367); test: ATG_Pax6_CIS: Attagene CIS-FACTORIAL HepG2 Assay for human Paired Box 6 (PAX6) (AID 2282956); settings: HepG2 CIS-FACTORIAL PAX6 reporter transcription, RNA readout; actives raise or lower the signal
Summary of the method: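 HepG2 cells transiently transfected with cis-promoter-driven multiplexed reporter units sensing endogenous transcription factor activity; 24 h chemical exposure. Reporter mRNA quantified by RT-PCR, 6-FAM labelling, HpaI digestion and capillary electrophoresis; bidirectional fit versus DMSO baseline.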

[3] = ATG_RORE_CIS: Attagene CIS-FACTORIAL HepG2 Assay for human RAR-related Orphan Receptor Element (RORE) (AID 2282959); settings: HepG2 Attagene cis-factorial RORE reporter, mRNA; actives raise or lower the signal
Summary of the method: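 Readout: fluorescent reporter mRNA by RT-PCR plus capillary electrophoresis, 24 h after dosing transfected HepG2 cells. Endogenous transcription factor activity on a cis promoter element is measured. Gain or loss of signal fitted against DMSO.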

[4] = ATG_Sox_CIS: Attagene CIS-FACTORIAL HepG2 Assay for human SRY-box transcription factor (SOX) (AID 2282960); settings: HepG2 Attagene cis-factorial SOX reporter, mRNA; actives raise or lower the signal
Summary of the method: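 Read-out: fluorescent RT-PCR products of SOX1-linked reporter transcripts resolved by capillary electrophoresis, fitted bidirectionally against DMSO. Transiently transfected HepG2 cells, 24 h after chemical exposure, endogenous transcription factor activity.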

[5] = biological target: Signal transducer and activator of transcription 3 (Homo sapiens) (UniProt P40763); test: ATG_STAT3_CIS: Attagene CIS-FACTORIAL HepG2 Assay for human Signal Transducer and Activator of Transcription 3 (STAT3) (AID 2282963); settings: HepG2, Attagene cis-factorial STAT3 reporter transcription; actives raise or lower the signal
Summary of the method: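 Endogenous STAT3-responsive cis-element activity was read in transiently transfected HepG2 cells after 24 h treatment. Reporter transcripts were quantified via RT-PCR and capillary electrophoresis, with DMSO as negative control and bidirectional curve fitting.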

[6] = ATG_TA_CIS: Attagene CIS-FACTORIAL HepG2 Assay for human TA Basal Promoter (AID 2282964); settings: HepG2 Attagene CIS-factorial TA basal promoter reporter; actives raise or lower the signal
Summary of the method: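 Fluorescence from labelled RT-PCR reporter fragments, separated by capillary electrophoresis, gives the signal. Cells: HepG2 transiently carrying multiple reporter units, 24 h chemical dosing. Gain or loss relative to DMSO.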

[7] = ATG_PXRE_CIS: Attagene CIS-FACTORIAL HepG2 Assay for human Pregnane X Receptor Element (PXRE) (AID 2282957); settings: HepG2 Attagene CIS-FACTORIAL PXRE reporter, mRNA; actives raise or lower the signal
Summary of the method: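 Multiplexed cis-reporter assay in transiently transfected human HepG2 cells; 24 h chemical exposure. Reporter transcripts quantified by RT-PCR with fluorescent labeling and capillary electrophoresis.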

[8] = ATG_SREBP_CIS: Attagene CIS-FACTORIAL HepG2 Assay for human Sterol Regulatory Element Binding (SREBP) (AID 2282962); settings: HepG2 Attagene cis-factorial SREBP reporter, mRNA; actives raise or lower the signal
Summary of the method: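 HepG2 cells transiently transfected with multiplexed cis-promoter reporter units sensing endogenous transcription factors; reporter mRNA measured 24 h after dosing by RT-PCR, 6-FAM labeling, HpaI digestion and capillary electrophoresis. Bidirectional fit versus DMSO.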

[9] = biological target: Transcription factor Sp1 (Homo sapiens) (UniProt P08047); test: ATG_Sp1_CIS: Attagene CIS-FACTORIAL HepG2 Assay for human Specificity Protein 1 (Sp1) (AID 2282961); settings: HepG2 Sp1 cis-reporter transcription, actives raise or lower the signal
Summary of the method: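 Read-out: fluorescence of 6-FAM-labeled, HpaI-digested RT-PCR products separated by capillary electrophoresis. HepG2 cells carried transfected cis-element reporter units and were exposed to chemicals for 24 h; gain or loss of signal fitted relative to DMSO.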

[10] = ATG_PPRE_CIS: Attagene CIS-FACTORIAL HepG2 Assay for human Peroxisome Proliferator-activated Response Element (PPRE) (AID 2282958); settings: HepG2 PPRE cis-element reporter, Attagene transcription factor profiling; actives raise or lower the signal
Summary of the method: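 Read-out: fluorescent reporter mRNA fragments resolved by capillary electrophoresis after RT-PCR. HepG2 cells carried transiently transfected PPRE-driven cis reporter constructs and were dosed for 24 h; gain or loss of signal fitted relative to DMSO.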

Measured: AC50

Sequence of Signal transducer and activator of transcription 3 (Homo sapiens) (P40763 whole entry, looked up): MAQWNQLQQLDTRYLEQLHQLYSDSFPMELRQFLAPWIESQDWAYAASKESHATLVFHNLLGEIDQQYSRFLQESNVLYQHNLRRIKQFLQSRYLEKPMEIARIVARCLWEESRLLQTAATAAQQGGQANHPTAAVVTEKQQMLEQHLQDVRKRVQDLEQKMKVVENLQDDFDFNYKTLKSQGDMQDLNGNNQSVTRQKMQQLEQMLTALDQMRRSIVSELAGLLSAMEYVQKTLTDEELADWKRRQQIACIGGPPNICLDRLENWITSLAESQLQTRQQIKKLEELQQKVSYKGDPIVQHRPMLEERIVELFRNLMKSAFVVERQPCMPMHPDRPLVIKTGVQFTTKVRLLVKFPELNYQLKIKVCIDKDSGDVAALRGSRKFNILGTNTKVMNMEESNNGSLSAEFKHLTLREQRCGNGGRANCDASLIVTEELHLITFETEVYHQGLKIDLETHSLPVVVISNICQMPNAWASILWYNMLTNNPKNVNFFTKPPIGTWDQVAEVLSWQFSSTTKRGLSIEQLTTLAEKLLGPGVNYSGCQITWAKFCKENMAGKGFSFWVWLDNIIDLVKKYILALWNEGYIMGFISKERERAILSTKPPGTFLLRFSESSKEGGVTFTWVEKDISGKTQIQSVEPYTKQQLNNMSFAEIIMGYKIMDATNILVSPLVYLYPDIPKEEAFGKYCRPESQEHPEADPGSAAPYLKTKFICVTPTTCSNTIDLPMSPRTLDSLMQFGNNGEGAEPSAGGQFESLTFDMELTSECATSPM
Sequence of Transcription factor Sp1 (Homo sapiens) (P08047 whole entry, looked up): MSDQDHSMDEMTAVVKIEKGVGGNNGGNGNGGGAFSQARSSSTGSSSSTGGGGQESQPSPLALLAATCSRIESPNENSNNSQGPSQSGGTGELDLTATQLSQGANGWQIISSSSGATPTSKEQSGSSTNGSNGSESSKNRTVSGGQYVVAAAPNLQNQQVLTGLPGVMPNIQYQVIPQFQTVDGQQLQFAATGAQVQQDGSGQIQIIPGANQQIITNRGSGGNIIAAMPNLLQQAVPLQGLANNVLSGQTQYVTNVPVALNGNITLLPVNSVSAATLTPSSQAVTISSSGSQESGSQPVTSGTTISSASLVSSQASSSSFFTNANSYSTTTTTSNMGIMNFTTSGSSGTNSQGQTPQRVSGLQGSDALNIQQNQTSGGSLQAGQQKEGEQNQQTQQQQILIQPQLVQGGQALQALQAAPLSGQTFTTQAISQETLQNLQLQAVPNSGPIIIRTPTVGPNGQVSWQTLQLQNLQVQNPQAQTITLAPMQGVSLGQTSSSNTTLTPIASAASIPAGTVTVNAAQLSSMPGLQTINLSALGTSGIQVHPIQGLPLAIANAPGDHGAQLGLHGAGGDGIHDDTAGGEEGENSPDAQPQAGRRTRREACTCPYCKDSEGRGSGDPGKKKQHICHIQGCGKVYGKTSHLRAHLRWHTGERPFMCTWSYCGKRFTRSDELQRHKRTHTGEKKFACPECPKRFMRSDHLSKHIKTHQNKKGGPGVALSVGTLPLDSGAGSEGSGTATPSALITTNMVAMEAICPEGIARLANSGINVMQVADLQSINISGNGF
Sequence of Paired box protein Pax-6 (Homo sapiens) (P26367 whole entry, looked up): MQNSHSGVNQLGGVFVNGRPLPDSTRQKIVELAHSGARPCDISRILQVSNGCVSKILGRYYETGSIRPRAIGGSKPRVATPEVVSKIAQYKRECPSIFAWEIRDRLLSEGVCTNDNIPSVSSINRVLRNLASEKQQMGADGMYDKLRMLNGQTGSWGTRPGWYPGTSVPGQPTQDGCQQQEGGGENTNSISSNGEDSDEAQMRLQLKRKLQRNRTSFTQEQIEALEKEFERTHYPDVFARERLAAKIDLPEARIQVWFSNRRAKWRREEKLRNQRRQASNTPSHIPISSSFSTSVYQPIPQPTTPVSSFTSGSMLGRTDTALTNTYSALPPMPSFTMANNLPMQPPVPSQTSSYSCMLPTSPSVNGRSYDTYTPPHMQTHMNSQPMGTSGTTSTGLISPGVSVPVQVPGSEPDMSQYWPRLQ

CON(C)C(=O)Nc1ccc(Cl)c(Cl)c1
inactive: [1] | [2] | [3] | [4] | [5] | [6]
active: [1] 31.9 µM and 27.2 µM

CCCCOC(=O)c1ccccc1C(=O)OCCCC
inactive: [1] | [2] | [3] | [4] | [5]
active: [1] 27.5 µM and 67 µM and 50 µM | [3] 29 µM and 50 µM

N#Cc1cc(Br)c(O)c(Br)c1
inactive: [1] | [2] | [4] | [8] | [5]
active: [7] 18.4 µM | [3] 50 µM

CCCCNC(=O)OCC#CI
active: [1] 25.9 µM | [2] 32.7 µM | [7] 48.6 µM and 1.56 µM and 1.73 µM | [3] 27.3 µM | [4] 26.5 µM | [5] 60.2 µM
inactive: [1] | [2] | [3] | [4] | [8] | [5]

CCOP(=S)(OCC)SCn1c(=O)oc2cc(Cl)ccc21
active: [1] 7.17 µM
inactive: [2] | [3] | [4] | [9] | [5]

COc1cnc(OC)n2nc(NS(=O)(=O)c3c(OCC(F)F)cccc3C(F)(F)F)nc12
not listed: [6] | [7] | [10]
inactive: all other assays above

C=CCC1=C(C)C(OC(=O)C2C(C=C(C)C)C2(C)C)CC1=O (stereo not drawn)
inactive: [1] | [2] | [3] | [4] | [9] | [8] | [5]
active: [2] 64.5 µM [middle of 4 runs] | [7] 566 nM [middle of 6 runs] | [3] 27.2 µM [middle of 4 runs] | [4] 90.4 µM and 105 µM | [9] 54.2 µM [middle of 5 runs]

COc1nc(C)nc(NC(=O)NS(=O)(=O)c2ccccc2Cl)n1
inactive: [1] | [2] | [7] | [3] | [4] | [5]
active: [7] 31.3 µM

CCOC(=O)CC(SP(=S)(OC)OC)C(=O)OCC (stereo not drawn)
inactive: [1] | [2] | [3] | [4] | [8] | [5]
active: [2] 100 µM | [7] 2.27 µM and 12.2 µM | [3] 150 µM

CCCCNC(=O)n1c(NC(=O)OC)nc2ccccc21
not listed: [8] | [10]
inactive: all other assays above

N#Cc1nn(-c2c(Cl)cc(C(F)(F)F)cc2Cl)c(N)c1S(=O)C(F)(F)F (stereo not drawn)
inactive: [1] | [2] | [3] | [4] | [8] | [5]
active: [1] 19.4 µM | [2] 48.4 µM

COc1nc(C)nc(NC(=O)NS(=O)(=O)c2ccccc2CCC(F)(F)F)n1
inactive: [1] | [2] | [3] | [4] | [5]
active: [7] 18.9 µM and 50 µM and 33.4 µM

COC(=O)C(C)Oc1ccc(Oc2ccc(Cl)cc2Cl)cc1 (stereo not drawn)
active: [7] 23 µM and 16.9 µM and 22 µM
not listed: [6] | [8] | [10]
inactive: all other assays above

CC(C)C1(C)N=C(c2nc3ccccc3cc2C(=O)O)NC1=O (stereo not drawn)
active: [7] 11.1 µM
inactive: [1] | [2] | [3] | [4] | [5]

COC(=O)N(OC)c1ccccc1COc1ccn(-c2ccc(Cl)cc2)n1
active: [1] 1.67 µM | [7] 1.28 µM | [3] 2.2 µM
inactive: [2] | [4] | [9] | [5]

Fc1ccc(Oc2ccnc3cc(Cl)cc(Cl)c23)cc1
active: [10] 2.17 µM
inactive: [1] | [2] | [3] | [4] | [5]

CS/C(C)=N/OC(=O)N(C)SN(C)C(=O)O/N=C(\C)SC
not listed: [8] | [9] | [10]
inactive: all other assays above

COc1nc(NC(C)C)nc(NC(C)C)n1
active: [3] 30.5 µM
inactive: [1] | [2] | [3] | [4] | [5]

CCNc1nc(Cl)nc(NCC)n1
active: [7] 32.7 µM
not listed: [6] | [9] | [10]
inactive: all other assays above

CCCN(CCC)c1c([N+](=O)[O-])cc(S(N)(=O)=O)cc1[N+](=O)[O-]
inactive: [1] | [2] | [3] | [4] | [8] | [5]
active: [1] 2.2 µM

CCCCC(CC)COC(=O)c1ccccc1C(=O)OCC(CC)CCCC (stereo not drawn)
inactive: [1] | [2] | [3] | [4] | [9] | [5]

COC(=O)C=C(C)OP(=O)(OC)OC
not listed: [6] | [8] | [10]
inactive: all other assays above

CCCC1COC(Cn2cncn2)(c2ccc(Cl)cc2Cl)O1 (stereo not drawn)
active: [1] 50 µM
inactive: [1] | [2] | [3] | [4] | [5]

— PubChem BioAssay (EPA / NIEHS)
